Source: the antibiotic and cytotoxicity screens of Wong et al. (2023)
In all, about 39,000 compounds went through this assay and about 1,500 (3.8%) were called active. This is one part of a sample in which actives are shown more often than they occur.

These compounds were tested on HSkMC (human skeletal muscle cells) (assay: cytotoxicity call (relative viability < 0.9)). Conditions: 10 µM.

Compound | cytotoxicity call
COc1ccc(S(=O)(=O)N(C)C[C@@H]2Oc3c(NC(=O)c4ccncc4)cccc3C(=O)N([C@H](C)CO)C[C@@H]2C)cc1 | inactive
C[C@H]1CN([C@@H](C)CO)C(=O)c2cc(NC(=O)Cc3cn(C)c4ccccc34)ccc2O[C@H]1CN(C)Cc1ccc(Oc2ccccc2)cc1 | inactive
Cc1noc(C)c1S(=O)(=O)N(C)C[C@H]1Oc2ccc(NC(=O)NC3CCCCC3)cc2CC(=O)N([C@@H](C)CO)C[C@H]1C | inactive
Cc1ccc(S(=O)(=O)N(C)C[C@H]2Oc3ccc(NC(=O)Nc4ccc(C(F)(F)F)cc4)cc3CC(=O)N([C@H](C)CO)C[C@H]2C)cc1 | active
Cc1ccc(S(=O)(=O)N(C)C[C@@H]2Oc3ccc(NC(=O)Nc4ccc(C(F)(F)F)cc4)cc3C(=O)N([C@@H](C)CO)C[C@@H]2C)cc1 | inactive
Cc1ccc(C(=O)Nc2ccc(Oc3cc4cnn(C)c4cc3-c3cn[nH]c3)c(F)c2)c(=O)n1-c1ccc(F)cc1 | active
C[C@@H]1CCCCO[C@H](CN(C)S(C)(=O)=O)[C@@H](C)CN([C@H](C)CO)C(=O)c2cc(NS(=O)(=O)c3ccc(F)cc3)ccc2O1 | inactive
CCCCCc1ccccn1 | inactive
C[C@@H]1CN([C@H](C)CO)S(=O)(=O)c2ccc(-c3ccncc3)cc2O[C@@H]1CN(C)S(=O)(=O)c1ccccc1F | inactive
C[C@@H]1CCCCO[C@H](CN(C)C(=O)Nc2ccc(C(F)(F)F)cc2)[C@H](C)CN([C@H](C)CO)C(=O)c2cc(N(C)C)ccc2O1 | inactive
Cc1ccc(S(=O)(=O)N(C)C[C@H]2Oc3ncc(Br)cc3C(=O)N([C@H](C)CO)C[C@H]2C)cc1 | inactive
CC(C)NC(=O)N(C)C[C@H]1Oc2c(NS(=O)(=O)c3ccc(Cl)cc3)cccc2C(=O)N([C@@H](C)CO)C[C@H]1C | inactive
C[C@H](CO)N1C[C@H](C)[C@H](CN(C)Cc2ccc(F)cc2)Oc2ncc(C#Cc3cccnc3)cc2C1=O | inactive
C[C@@H]1CN([C@H](C)CO)C(=O)c2cccc(NC(=O)Nc3cccc4ccccc34)c2O[C@@H]1CN(C)C(=O)Nc1ccc(F)cc1 | active
CO[C@H](CN(C)C(=O)c1ccc2c(c1)OCO2)[C@H](C)CN([C@H](C)CO)S(=O)(=O)c1ccc(C)cc1 | inactive
C[C@H](CO)N1C[C@H](C)[C@H](CN(C)CC2CC2)OCCCC[C@H](C)Oc2ccc(NC(=O)Nc3ccccc3)cc2C1=O | inactive
C[C@@H]1CN([C@@H](C)CO)C(=O)c2cc(NS(=O)(=O)c3cn(C)cn3)ccc2O[C@@H]1CN(C)C(=O)Nc1ccc(F)cc1 | inactive
COCC(=O)Nc1ccc2c(c1)C(=O)N(C)[C@@H]1CC[C@@H](CC(=O)NCc3ccc(OC)cc3)O[C@@H]1CO2 | inactive
Cc1c(-c2ccnn2C)cc(C(=O)NCc2ccc(S(C)(=O)=O)cn2)c(=O)n1-c1cccc(C(F)(F)F)c1 | inactive
C[C@H]1CN([C@@H](C)CO)C(=O)Cc2cc(NC(=O)CCN3CCOCC3)ccc2O[C@@H]1CN(C)Cc1ccc(C(=O)Nc2ccccc2N)cc1 | inactive

Compound | cytotoxicity call
CN1C(=O)NC2(CCNCC2)C1=O | inactive
Cc1noc(C)c1S(=O)(=O)Nc1ccc2c(c1)C(=O)N([C@@H](C)CO)C[C@@H](C)[C@H](CN(C)Cc1ccc(C(F)(F)F)cc1)OCCCC[C@H](C)O2 | inactive
C[C@H]1CN([C@@H](C)CO)C(=O)c2cc(NC(=O)Nc3ccc(C(F)(F)F)cc3)ccc2O[C@@H]1CN(C)Cc1ccncc1 | inactive
C[C@@H]1CN([C@H](C)CO)C(=O)Cc2cc(NS(=O)(=O)c3ccc(Cl)cc3)ccc2O[C@H]1CN(C)Cc1ccc(C(=O)Nc2ccccc2N)cc1 | inactive
C=CC(C)(O)CCC=C(C)C (centres undefined) | inactive
Cc1ccc(S(=O)(=O)Nc2ccc3c(c2)C(=O)N([C@@H](C)CO)C[C@@H](C)[C@@H](CN(C)Cc2ccc(Cl)c(Cl)c2)OCCCC[C@@H](C)O3)cc1 | active
Cc1ccccc1-c1ccc2c(c1)O[C@@H](CN(C)C(=O)Nc1ccc(C(F)(F)F)cc1)[C@H](C)CN([C@H](C)CO)S2(=O)=O | inactive
C[C@@H]1CCCCO[C@H](CN(C)C(=O)Nc2cccc3ccccc23)[C@H](C)CN([C@H](C)CO)C(=O)c2cc(NS(=O)(=O)c3ccc(Cl)cc3)ccc2O1 | inactive
Cc1ncc(CO)c(/C=N/O)c1O | inactive
Cc1noc(C)c1S(=O)(=O)Nc1ccc2c(c1)CC(=O)N([C@H](C)CO)C[C@H](C)[C@@H](CN(C)S(=O)(=O)c1cn(C)cn1)O2 | inactive
COc1ccc2c3c([nH]c2c1)[C@H](CO)N(C[C@]13CCN(CC1)S(=O)(=O)c1cn(cn1)C)C(=O)Nc1ccc(cc1)F | inactive
Cc1ccc(S(=O)(=O)N(C)C[C@H]2Oc3ncc(C#CCC(C)C)cc3C(=O)N([C@@H](C)CO)C[C@H]2C)cc1 | inactive
Cc1ccc(S(=O)(=O)Nc2ccc3c(c2)CC(=O)N([C@H](C)CO)C[C@H](C)[C@@H](CN(C)Cc2ccc(C(F)(F)F)cc2)O3)cc1 | inactive
C[C@@H]1CCCCO[C@@H](CN(C)Cc2ccccc2)[C@@H](C)CN([C@H](C)CO)C(=O)c2cc(NC(=O)Nc3cccc4ccccc34)ccc2O1 | inactive
C[C@@H]1CN([C@@H](C)CO)C(=O)c2cc(NC(=O)Cn3cnnn3)ccc2O[C@@H]1CN(C)Cc1ccc(C(F)(F)F)cc1 | inactive
C[C@@H]1CN([C@@H](C)CO)C(=O)c2cc(NC(=O)Cn3cnnn3)ccc2O[C@@H]1CN(C)Cc1ccc(Cl)c(Cl)c1 | inactive
Cc1noc(C)c1NC(=O)Nc1ccc2c(c1)CC(=O)N([C@H](C)CO)C[C@@H](C)[C@@H](CN(C)S(=O)(=O)c1cn(C)cn1)O2 | inactive
C=CCC[C@@H](Cc1ccc(F)cc1)C(=O)O[C@@H](CNC(=O)[C@@H](CC=C)CC(=O)N[C@@H](CO)Cc1ccccc1)c1ccccc1 | active
COc1ccccc1C#Cc1ccc2c(c1)O[C@@H](CN(C)Cc1cncnc1)[C@@H](C)CN([C@@H](C)CO)S2(=O)=O | inactive
C[C@@H]1CCCCO[C@H](CN(C)Cc2ccc(Cl)c(Cl)c2)[C@@H](C)CN([C@@H](C)CO)C(=O)c2cc(NS(=O)(=O)c3ccccc3)ccc2O1 | active

Compound | cytotoxicity call
CCc1ccc(NC(=O)C2CCN(S(=O)(=O)c3c(C)[nH]c(=O)[nH]c3=O)CC2)cc1 | inactive
C[C@@H]1CCCCO[C@@H](CN(C)Cc2ccc(C(F)(F)F)cc2)[C@@H](C)CN([C@@H](C)CO)C(=O)c2cc(NC(=O)Nc3ccccc3)ccc2O1 | inactive
CC(C)NC(=O)Nc1ccc2c(c1)C(=O)N([C@H](C)CO)C[C@H](C)[C@H](CN(C)C(=O)Nc1cccc3ccccc13)OCCCC[C@H](C)O2 | inactive
COCCNC(=O)C[C@H]1CC[C@@H]2[C@@H](COc3ccc(NS(=O)(=O)c4ccc(Cl)cc4)cc3C(=O)N2C)O1 | inactive
C[C@H](CO)N1C[C@H](C)[C@@H](CN(C)C(=O)Nc2ccc(C(F)(F)F)cc2)Oc2ccc(NC(=O)Nc3ccc(C(F)(F)F)cc3)cc2CC1=O | inactive
COC1(NC(=O)C(C(=O)[O-])c2ccc(O)cc2)C(=O)N2C(C(=O)[O-])=C(CSc3nnnn3C)COC21.[Na+].[Na+] (centres undefined) | inactive
Cc1ccc(S(=O)(=O)N(C)C[C@@H]2Oc3ccc(NC(=O)Nc4ccc(C(F)(F)F)cc4)cc3CC(=O)N([C@H](C)CO)C[C@@H]2C)cc1 | active
C[C@@H]1CN([C@H](C)CO)C(=O)c2cc(NC(=O)Nc3cccc4ccccc34)ccc2O[C@@H]1CN(C)Cc1ccc(-c2ccccc2)cc1 | inactive
C[C@@H]1CCCCO[C@@H](CN(C)Cc2ccc3c(c2)OCO3)[C@@H](C)CN([C@@H](C)CO)C(=O)c2cc(NC(=O)Nc3cccc4ccccc34)ccc2O1 | inactive
C[C@@H]1CN([C@H](C)CO)C(=O)c2cc(NC(=O)Nc3ccc(C(F)(F)F)cc3)ccc2O[C@H]1CN(C)C(=O)Nc1ccc(F)cc1 | inactive
C[C@H](CO)N1C[C@H](C)[C@@H](CN(C)S(=O)(=O)c2cn(C)cn2)Oc2ccc(NS(=O)(=O)c3ccc(Cl)cc3)cc2CC1=O | inactive
NC(=O)NCC#Cc1ccc2c(c1)[C@]1(C(=O)N2)[C@H](c2ccc(OCCO)cc2)N2[C@H](c3ccccc3)[C@H](c3ccccc3)OC(=O)[C@H]2[C@@H]1C(N)=O | inactive
C[C@H](CO)N1C[C@H](C)[C@@H](CN(C)Cc2ccc3c(c2)OCO3)Oc2ncc(Br)cc2C1=O | inactive
COc1ccc(NC(=O)Nc2ccc3c(c2)C(=O)N([C@H](C)CO)C[C@H](C)[C@H](CN(C)S(=O)(=O)c2c(C)noc2C)OCCCC[C@@H](C)O3)cc1 | inactive
Cc1noc(C)c1NC(=O)Nc1ccc2c(c1)C(=O)N([C@@H](C)CO)C[C@@H](C)[C@H](CN(C)C(=O)Nc1cccc3ccccc13)OCCCC[C@@H](C)O2 | active
COc1ccc(N(C(=O)CSc2ncccn2)[C@@H](C(=O)NCCc2ccccc2)c2cccs2)cc1Cl | inactive
C[C@@H]1CCCCO[C@@H](CN(C)C(=O)Nc2ccc(C(F)(F)F)cc2)[C@H](C)CN([C@@H](C)CO)C(=O)c2cc(NS(=O)(=O)c3ccc(F)cc3)ccc2O1 | inactive
C[C@H](CO)N1C[C@H](C)[C@@H](CN(C)S(=O)(=O)c2cn(C)cn2)Oc2c(NC(=O)CCC(F)(F)F)cccc2C1=O | inactive
COc1ccc(S(=O)(=O)Nc2ccc3c(c2)C(=O)N([C@@H](C)CO)C[C@H](C)[C@@H](CN(C)C(=O)Nc2ccc4c(c2)OCO4)OCCCC[C@H](C)O3)cc1 | inactive
COCCOC(=O)N1C(=O)[C@@]2(c3cc(C#CC4(O)CCCCCC4)ccc31)[C@H](C(=O)N1CCCCCCC1)[C@H]1C(=O)O[C@H](c3ccccc3)[C@H](c3ccccc3)N1[C@@H]2c1ccc(OCCO)cc1 | inactive
